ADAM10 inh: ADAM10 inhibition, QFRET primary screen | O14672 | recombinant ADAM10, EDANS/DABCYL FRET peptide cleavage, 3 h | inhibition, % at 7 µM | 370,000 compounds, 0.62% hits;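 active = inhibition above a per-campaign cutoff equal to the mean of compounds falling between control-based bounds plus 3 SD, cut at about 20% in these data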;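 note: 0% = DMSO wells while the 100% control is not disclosed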
Target sequence (O14672 214-748 limits assumed): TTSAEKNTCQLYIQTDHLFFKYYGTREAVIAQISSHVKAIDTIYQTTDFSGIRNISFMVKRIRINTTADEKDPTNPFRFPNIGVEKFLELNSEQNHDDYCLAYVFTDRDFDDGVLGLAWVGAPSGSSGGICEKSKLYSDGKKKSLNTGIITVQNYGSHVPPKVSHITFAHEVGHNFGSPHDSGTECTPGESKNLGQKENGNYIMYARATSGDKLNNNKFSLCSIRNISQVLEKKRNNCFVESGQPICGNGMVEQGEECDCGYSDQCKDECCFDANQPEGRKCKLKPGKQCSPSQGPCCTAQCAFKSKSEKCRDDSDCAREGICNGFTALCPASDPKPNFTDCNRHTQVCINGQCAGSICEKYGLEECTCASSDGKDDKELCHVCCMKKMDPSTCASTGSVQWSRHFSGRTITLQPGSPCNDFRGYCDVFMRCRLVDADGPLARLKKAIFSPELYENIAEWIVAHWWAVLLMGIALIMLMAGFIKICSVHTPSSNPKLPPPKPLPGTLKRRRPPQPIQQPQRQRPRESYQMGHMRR
PLC-beta3 inh: blocks human PLC-beta3 enzyme activity; Purified PLC-beta3, fluorogenic substrate, fluorescence; inhibition, % at 12.2 µM; 370,000 compounds, 0.18% hits;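 note: 0% = median of compound wells on plate and 100% = full blocker control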
ADAM17 inh: ADAM17 inhibition, QFRET primary screen | 370,000 compounds, 0.83% hits | inhibition, % at 6.95 µM | recombinant ADAM17, EDANS/DABCYL FRET peptide cleavage | AID 720648 | P78536;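 active = inhibition above the mean of compounds lying between control limits plus 3 SD, set per campaign, cut at about 8.5% in these data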;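 note: 0% = DMSO-only wells as the low control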
PLC-gamma1 inh: blocks human PLC-gamma1 enzyme activity; P19174; purified PLC-gamma1, fluorogenic substrate, fluorescence; inhibition, % at 12.2 µM; 370,000 compounds, 0.84% hits; AID 720700; in the data active = inhibition above about 9.5%
KLK7 zymogen act: activators of human kallikrein-7 zymogen. purified proKLK7, EDANS-DABCYL substrate fluorescence; 100% is mature enzyme control, 0% vehicle. P49862. activation, % at 7 µM. 370,000 compounds, 0.9% hits;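 active = activation above the mean of all tested compounds plus 3 SD, computed per campaign excluding outliers beyond control limits, cut at about 13% in these data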
PLCg1 ctr: inhibits human PLC-gamma1 in PLC-beta3 counter-screen; 3,300 compounds, 3.1% hits; purified PLC-gamma1, fluorogenic substrate, fluorescence; inhibition, % at 12.3 µM; shares compounds with PLC-gamma1 inh; AID 743258; in the data active = inhibition above about 9.5%
PLCb3 confirm: human PLC-beta3 inhibition, confirmation | shares compounds with PLC-gamma1 inh | AID 743261 | inhibition, % at 12.3 µM | 3,300 compounds, 1% hits | purified PLC-beta3, fluorogenic substrate fluorescence
Active calls of the source: *; i = inactive; · = no result given. An excerpt weighted towards active compounds, which were near 2.9% of everything screened. Cut-off read from the data, not from the text of the source, unless noted: active = inhibition above about 11%; inactive = the rest.

SMILES	ADAM10 inh	PLC-beta3 inh	ADAM17 inh	PLC-gamma1 inh	KLK7 zymogen act	PLCg1 ctr	PLCb3 confirm
CS(=O)(=O)N1CCC(Oc2ccccc2C(=O)NC2CCOC2)CC1 (stereo unspecified)	11	7	4	12*	-1	-8	-3
CC(C)(C)c1ccc(C(=O)Nc2cccc3c(=O)[nH][nH]c(=O)c23)cc1	-235	i	-77	i	-107	·	·
COc1ccc(C(C)NCCC(c2ccc(OC(C)C)cc2)c2ccccc2OC)cc1 (stereo unspecified)	9	0	5	16*	0	-1	0
CC(=O)OC[C@H]1O[C@@H](n2ccc(=O)[nH]c2=S)C(OC(C)=O)C1OC(C)=O (stereo partly specified)	18	2	3	9.8*	-1	0	1
COc1ccc(C2=NOC(C(=O)Nc3cc(C)on3)C2)cc1 (stereo unspecified)	-6	3	0	1	0	·	·
Cc1ccc(NC(=O)CN(C)CC(=O)Nc2ccccc2-c2ccccc2)cc1	6	5	2	-1	0	·	·
CCC(=O)Nc1cccc(NC(=S)NC(=O)c2ccccc2C)c1	-1	3	0	9.9*	0	1	1
CCCCCCCC(=O)Nc1ccc(S(=O)(=O)Nc2nccs2)cc1	1	0	2	26*	0	-5	-5
Cc1ccccc1NS(=O)(=O)c1ccc2c(c1)CCC(=O)N2	0	5	4	13*	1	-5	-3
Fc1ccc(-[n+]2nc(Nc3ccccc3)sc2-c2c(Cl)cccc2Cl)cc1	9	15*	5	11*	1	4	-18
COc1ccccc1N1CCN(C(c2cccs2)c2nnnn2C2CCCC2)CC1 (stereo unspecified)	-3	2	1	9.9*	0	1	1
COc1ccc2cc3cc(C(=O)NCc4cccs4)oc3nc2c1	i	i	-378	i	-69	·	·
O=C(O)CC(C(=O)Nc1cccc(C(F)(F)F)c1)C1CCCO1 (stereo unspecified)	-16	3	-4	16*	0	-4	-2
Cc1cc(C)nc(SCCn2c(N3CCCCC3)nc3c2c(=O)n(C)c(=O)n3C)n1	-2	8	-3	9.6*	-1	-3	-1
C=CC[C@H](CC(=O)OC(C)(C)C)C(=O)OC[C@@H]1CCCN1C(=O)[C@@H](CC=C)CC(=O)NCCO	-1	3	-2	9.8*	-1	-9	-1
Cc1onc(-c2ccccc2Cl)c1C(=O)OCn1nnc2ccccc2c1=O	11	3	8	11*	0	-3	1
CCCCN(CCCC)Cc1cc(=O)oc2cc(C)c(Cl)cc12	-21	-14	-8	-9	0	·	·
CCS(=O)(=O)Nc1cccc(-c2nc3cccnc3s2)c1	-19	-78	-6	-52	-1	·	·
Cc1cc(OCC(=O)Nc2ccc(N3CCN(C)CC3)cc2)ccc1Cl	4	-7	-3	1	0	·	·
Cc1ccc(CNC(=O)c2cnc(-c3ccccn3)nc2C(F)(F)F)cc1	4	4	0	3	0	·	·
CCOC(=O)C(NC(=O)CC)(Nc1ccccc1)C(F)(F)F (stereo unspecified)	5	11*	3	14*	0	-5	1
Cc1ccc(S(=O)(=O)N2CC3(O)CN(C(=O)OC(C)C)N(C(=O)OC(C)C)CC3(OC(=O)Nc3c(C)noc3C)C2)cc1 (stereo unspecified)	-4	0	-2	-3	0	·	·
CCn1c(CN2CCCCC2)nc2cc(S(=O)(=O)N3CCCCC3)ccc21	-4	-4	0	-4	1	·	·
CCOC(=O)/C(C#N)=C\C=C1C=CN(C)C=C1	6	-7	3	-6	0	·	·
CCOC(=O)N1CCN(C(=O)c2cnn3c(C(F)F)cc(-c4ccc(C)cc4)nc23)CC1	-9	-36	2	-25	-1	·	·
SMILES	ADAM10 inh	PLC-beta3 inh	ADAM17 inh	PLC-gamma1 inh	KLK7 zymogen act	PLCg1 ctr	PLCb3 confirm
O=C(NNC(=O)C12CC3CC(CC(C3)C1)C2)c1cnccn1	4	4	2	11*	0	-5	0
COc1ccc(C(=O)CCS(=O)(=O)c2ccc(C)cc2)cc1	-3	-7	2	-2	0	·	·
O=C1CC(CC(=O)N/N=C/c2ccccc2[N+](=O)[O-])=NN1	0	-1	0	13*	0	-5	-1
COc1cc(S(=O)(=O)N2CCOCC2)ccc1NC(=O)COC(=O)c1cc(OC)c(OC)c(OC)c1	-1	2	1	1	0	·	·
CC(N)(C(=O)O)c1cccc(OCc2cccc(Cl)c2)c1 (stereo unspecified)	13	4	0	11*	0	-3	-5
Cc1ccccc1-c1noc(CCC(=O)NCCc2ccccc2)n1	-1	1	8	10*	0	-4	-2
CC(=O)N/C(=C\c1ccccc1)C(=O)OCc1ccccc1	6	-3	2	1	0	·	·
Cc1cccc(CCNC(=O)c2cccc3c2C(=O)N(C2CCCCC2)C3)c1	3	-5	-4	-1	0	·	·
Cc1ccc(NC(=O)n2ncc3c(C)cccc32)c(C)c1	-6	-2	-3	11*	0	-6	-1
O=C(NCCN1CCOCC1)Nc1ccc(Cl)cc1	-2	-1	-6	12*	0	-3	1
N#CCCSCc1ccc(C(=O)O)o1	-2	6	0	4	0	·	·
CN(CCOc1ccccc1)C(=O)c1cc(S(=O)(=O)N2CCOCC2)ccc1Cl	-10	-5	-6	4	0	·	·
COCc1[nH][nH]c(=O)c1C=Nc1ccc(OC(F)(F)F)cc1	7	11*	3	2	0	-4	0
CC1Cc2ccccc2N1S(=O)(=O)c1ccc2c(c1)n(C)c(=O)c(=O)n2C (stereo unspecified)	10	4	2	9.6*	0	-1	2
O=C1CCN(C(=O)c2cccs2)c2ccccc21	3	-3	-1	-3	0	·	·
CC(C)NC(=O)COc1coc(CN2CCN(c3ccccc3)CC2)cc1=O	6	-3	2	5	0	·	·
COc1cc(SC)ccc1C(=O)OCC(=O)NCCNC(=O)COC(=O)c1ccc(SC)cc1OC	-8	-22	-2	-13	0	·	·
COc1cc(C(=O)NNC(=O)c2ccc3c(c2)OCCO3)cc(OC)c1OC	-30	-23	-8	-18	-1	·	·
CC(O)CN(CCC(N)=O)CCC(N)=O (stereo unspecified)	6	0	4	10*	1	-1	-1
CC(C)(C)c1csc(NC(=O)C2COc3ccccc3O2)n1 (stereo unspecified)	0	-4	2	-2	0	·	·

High-throughput results deposited in PubChem BioAssay by The Scripps Research Institute Molecular Screening Center.
